In PubChem BioAssay AID430 (Sanford-Burnham Center for Chemical Genomics, 2006):
The campaign covered roughly 63,000 compounds. About 1,100 (1.7%) were called active. Cut-off read from the data, not from the text of the source: active = cytotoxicity above about 50%; inactive = the rest. The list comes from a sample in which actives are over-represented; it also holds similar structures and randomly drawn compounds. Results with a measured potency or affinity are listed apart.

Assay: HPDE-C7 pancreatic duct cell viability loss – fluorescence, HTS (AID 430);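 note: cells exposed to compound for 48 hours before viability readout; 0% = vehicle and 100% = reference cytotoxic drug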
Conditions: HPDE-C7 pancreatic duct cells viability, at 10 µM, active compounds read high

Structure (SMILES)	cytotoxicity
Cc1ccc(CN2CCN(C(=O)C3CCCO3)CC2)cc1 (centres undefined)	-27.2% (inactive)
O=C(Nc1ccc2oc(-c3ccccc3)nc2c1)c1ccc2c(c1)OCCO2	13.4% (inactive)
CCN1CCN(CCNC(=O)c2ccc(CS(=O)(=O)c3ccccc3C)o2)CC1	-0.5% (inactive)
O=C(Nc1nc(-c2cc3ccccc3oc2=O)cs1)c1ccco1	85% (active)
CCCCOc1ccccc1NC(=O)Cn1c(-c2nonc2N)nc2ccccc21	55.1% (active)
CC(=O)Nc1cccc(NC(=O)c2ccco2)c1	-14.2% (inactive)
CN1CCN(c2nc(N3CCN(CCO)CC3)nc3ccccc23)CC1	-2.1% (inactive)
CCc1nc(NCC2CCCO2)c(C#N)c2c1COC(C)(C)C2 (centres undefined)	-11.3% (inactive)
CCC(C)OC(=O)c1[nH]c2c(c1C)C(=O)CC(c1ccc(N(C)C)cc1)C2 (centres undefined)	11.5% (inactive)
Cc1ccc(OC(=O)CCC(=O)N2CCc3ccccc32)cc1	4% (inactive)
c1ccc(COc2ccc(OCCCn3cncn3)cc2)cc1	-20.8% (inactive)
COc1cc(C(=O)NCc2nnc(SCC(=O)N3CCC(C)CC3)o2)cc(OC)c1OC	-2.5% (inactive)
O=C(Nc1c(F)cc(F)cc1Br)c1cc(-c2ccco2)on1	58.5% (active)
N#Cc1c(NC(=O)c2ccc(Br)o2)n(-c2ccccc2)c2nc3ccccc3nc12	54.7% (active)
CCOc1ccc(NS(=O)(=O)c2ccc(NS(C)(=O)=O)cc2)cc1	-4.7% (inactive)
CC(=O)N1c2ccccc2N(Cc2ccc(C)cc2C)C(=O)C1(C)C	58.4% (active)
CCc1nnc(NC(=O)CSc2nc3c(cc2C#N)CCC3)s1	30.8% (inactive)
COc1ccc(S(=O)(=O)CCC(=O)Nc2c(C)n(C)n(-c3ccccc3)c2=O)cc1	-10.2% (inactive)
CCCn1c(C)nc2c(c1=O)c1nc3ccccc3nc1n2-c1ccc2c(c1)OCCO2	51.4% (active)
CCc1nnc(NC(=O)C2CCN(c3nccc(C)n3)CC2)s1	-2.7% (inactive)
CCOc1nc(-c2ccccc2)ccc1-c1noc(-c2ccncc2)n1	5.2% (inactive)
COc1ccccc1Oc1ccc(S(=O)(=O)N2CCOCC2)cc1S(=O)(=O)N1CCOCC1	-10.8% (inactive)
COc1ccc(OC)c(NS(=O)(=O)c2ccc3c(c2)CCC(=O)N3)c1	3.3% (inactive)
Cc1ccc(C2C=C(c3ccccc3OC(F)F)Nc3ncnn32)cc1 (centres undefined)	-8.7% (inactive)
CCOC(=O)CSC1=C(C#N)C(c2ccc(C)s2)CC(=O)N1 (centres undefined)	54.7% (active)

Structure (SMILES)	cytotoxicity
O=C1c2ccncc2C(=O)N1C1CCCCC1	-7.2% (inactive)
O=C(CN1CCN(c2ccccc2)CC1)Nc1cccc(C(F)(F)F)c1	-4.7% (inactive)
CC(=O)OCC(=O)NCc1ccc2c(c1)OCO2	-32.4% (inactive)
Nc1nc(CSc2ncn(-c3ccccc3)n2)cs1	15.3% (inactive)
Cc1ccc(NC(=O)CN(C)S(=O)(=O)c2cccc3cccnc23)cc1	0.4% (inactive)
CCN(CC)CCNc1nc(-c2ccco2)c2c(c1C#N)CC(C)(C)OC2	-14.1% (inactive)
Cc1c(NC(=O)Nc2ccc(Cl)c(Cl)c2)c(=O)n(-c2ccccc2)n1C	65.8% (active)
CCOc1ccc(OCc2ccc(C(=O)NCc3ccncc3)o2)cc1	-3% (inactive)
Nc1nnnn1/N=C/c1cccc(Oc2ccccc2)c1	-9.6% (inactive)
N=c1c2c(-c3ccccc3)c(-c3ccccc3)oc2ncn1CCN1CCOCC1	29.3% (inactive)
CCCC(N)CCCCCC(=O)O (centres undefined)	-2.3% (inactive)
CCc1ccc(-c2nc(CN3CCCC(C(=O)NCCc4ccc(OC)c(OC)c4)C3)c(C)o2)cc1 (centres undefined)	7% (inactive)
Cc1nc(N)c(C#N)c(-c2ccccc2)c1C	13.3% (inactive)
Cc1cccc(OCc2nnc(SCC(=O)Nc3cc(C)on3)n2C)c1	-0.4% (inactive)
Clc1ccc(C2=Nn3c(nnc3-c3n[nH]c4c3CCC4)SC2)cc1Cl	76.8% (active)
CC(=O)Nc1sc(N)nc1-c1ccccc1	3.9% (inactive)
Cn1nc(-c2ccc(N3CCCCC3)c(NC(=O)c3ccco3)c2)c2ccccc2c1=O	64.9% (active)
CCOC(=O)CC(=O)CSc1nc2c(cc1C#N)CCCCC2	-5.9% (inactive)
COc1ccc(N(CC(=O)NC2CCCC2)C(=O)Cn2nnc(-c3ccc(C)cc3)n2)cc1OC	-4.2% (inactive)
Cc1ccc2nc(SCCC#N)nc(C)c2c1	-10.1% (inactive)
CCCCOC(=O)c1ccc(NC(C)=O)cc1	-11.4% (inactive)
COc1ccc(S(=O)(=O)NCCC(=O)NCc2cccs2)cc1	-13.7% (inactive)
Cc1cc(C)nc(Nc2n[nH]c(-c3ccccc3Br)n2)n1	-1.8% (inactive)
O=C(CSc1nnnn1C1CCCC1)N1CCN(C(=O)c2ccco2)CC1	-11.8% (inactive)
O=C(CC1COc2ccccc2O1)NC1CCCCC1 (centres undefined)	-3.9% (inactive)

Structure (SMILES)	cytotoxicity
CCCCN1C(=O)C(O)(CC(=O)c2c(C)n[nH]c2C)c2cc(Br)ccc21 (centres undefined)	7.7% (inactive)
Cc1c2c(nc3nc4ccccc4n13)CC(C)(C)CC2=O	0.8% (inactive)
COc1cc2c3c(c1)C1(C(=O)N3C(C)(C)C=C2C)C(C#N)=C(N)Oc2cc(O)ccc21 (centres undefined)	-9.2% (inactive)
COc1cccc2sc(Nc3nc(-c4ccccn4)cs3)nc12	65.7% (active)
COc1ccc2c(c1)C(=O)CC(c1ccccc1F)O2 (centres undefined)	-4.1% (inactive)
COc1cccc(CNC(=O)c2cc3oc4ccccc4c3n2C)c1OC	53.5% (active)
O=C(Nc1cc(=O)c2ccccc2o1)N1CCOCC1	11.2% (inactive)
Cc1sc2ncnc(Sc3nnnn3-c3ccccc3)c2c1C	71% (active)
Oc1ccc(-c2nc3cnccn3c2Nc2ccc3c(c2)OCCO3)cc1	3.8% (inactive)
CN(c1ccc(O)cc1)c1nc(-c2ccccc2)cs1	8% (inactive)
COc1cccc(C2CC(=O)Nc3cc4c(cc32)OCCO4)c1OC(C)C (centres undefined)	27.3% (inactive)
O=S(=O)(NCCOc1ccc(F)cc1)c1ccc2c(c1)OCCO2	-5.3% (inactive)
CCC(NC(=O)Nc1ncccc1C)(C(F)(F)F)C(F)(F)F	-6.7% (inactive)
Cc1ccc(C2CC(=O)NC(SCC(=O)OCc3ccccc3)=C2C#N)o1 (centres undefined)	59.6% (active)
CN1CCN(c2nc(-c3ccccc3)c3cc(Cl)ccc3n2)CC1	4.2% (inactive)
O=C(O)c1cccc(CN2C(=O)SC(Nc3ccccc3)C2=O)c1 (centres undefined)	-3.2% (inactive)
COCCNS(=O)(=O)c1cccc2cccnc12	-7.9% (inactive)
CC1(C)Cc2c(C#N)c(SCC(=O)c3ccccc3)nc(N3CCOCC3)c2CO1	-5.6% (inactive)
COC(=O)C1=C(CSCc2ccco2)NC(=O)NC1c1cc(C)ccc1C (centres undefined)	-3.6% (inactive)
CCCCCC(=O)O[C@]1(C(C)=O)CC[C@H]2[C@@H]3CCC4=CC(=O)CC[C@]4(C)[C@H]3CC[C@@]21C	116% (active)
CC1(C)CC(=O)C=C(Nc2ccccc2F)C1	1.2% (inactive)
c1ccc2[nH]c(-c3ccnc4ccccc34)nc2c1	3% (inactive)
Cc1ccc(C(=O)Nc2ncc(Cc3ccc(F)cc3)s2)o1	57.5% (active)
Cc1nc(N2CCCC2)c2nnn(Cc3ccccc3Cl)c2n1	-10.9% (inactive)
Cc1cc(=O)c2ccccc2[nH]1	-8.3% (inactive)

Structure (SMILES)	cytotoxicity
CCOC(=O)c1[nH]c(C)c(C(=O)NC(C)CC)c1C (centres undefined)	1.4% (inactive)
CCOC(=O)c1[nH]c(C)c(C(=O)OCC)c1C	-6% (inactive)
Cc1cc(C(=O)NCCCN2CCOCC2)n(-c2ccccc2)n1	1.2% (inactive)
Oc1c(C(c2cccs2)N2CCN(c3ccccc3)CC2)sc2ncnn12 (centres undefined)	-10% (inactive)
O=C(Nc1cccc(-c2nnc(-c3ccccc3)o2)c1)c1ccco1	-6.9% (inactive)
O=C(c1ccc(COc2ccccc2Cl)o1)N1CCN(c2ccccc2)CC1	-4.6% (inactive)
C=CCn1c(NC(=O)c2ccccc2)c(C#N)c2nc3ccccc3nc21	45.1% (inactive)
Cc1ccccc1OCc1nc(-c2ccc(-n3cccc3)cc2)no1	62.3% (active)
COc1ccc(-c2nnnn2-c2ccccc2OC)cc1	46.6% (inactive)
Cn1nc(-c2ccc(Cl)cc2)c2cc(C(=O)N3CCN(c4ccccn4)CC3)sc21	-0.6% (inactive)
COc1cc(C2=NOC(C(=O)Nc3ccc(C)cc3)C2)cc(OC)c1OC (centres undefined)	-9.2% (inactive)
CCCOc1ccc(C2c3c(oc4cc(C)c(C)cc4c3=O)C(=O)N2CCCN(C)C)cc1 (centres undefined)	-4.2% (inactive)
Nc1c(C(=O)NC2CCCCC2)c2nc3ccccc3nc2n1/N=C/c1ccco1	5.1% (inactive)
CC(=O)Nc1ccc(NC(=O)c2c(C)nc3ccccn23)cc1	6.8% (inactive)
COC(=O)c1ccc2[nH]c(C)cc(=O)c2c1	-15.1% (inactive)
CSc1nc(N)nc(SCC(=O)OC(C)C)c1C#N	-1.7% (inactive)
COc1cc2oc(=O)c(Br)c(C)c2c(OC)c1OC	-8.6% (inactive)
COc1ccc(C(=O)O)cc1F	-2.5% (inactive)
COc1ccc(-c2nc(N)nc(C)c2Oc2ccccc2Br)c(O)c1	87.7% (active)
COc1ccc(NC(=O)C2CC(=O)NC(Nc3cccc(C)c3)=N2)cc1 (centres undefined)	5.9% (inactive)
COc1ccc(NS(=O)(=O)c2ccc(Oc3ncccn3)cc2)cc1	17.1% (inactive)
CS(=O)(=O)N(CC(=O)NCc1ccco1)Cc1ccc(Cl)cc1	-9.3% (inactive)
COc1cccc(CNc2nc3ccccc3n2CCN2CCCCC2)c1	11.1% (inactive)
CCOC(=O)C(C)Oc1cccc2c(=O)n(CC(=O)Nc3ccc4c(c3)OCCO4)ccc12 (centres undefined)	9.2% (inactive)
